GC-B act = human GC-B receptor activators, primary screen, HEK293 GC-B cells, cGMP TR-FRET, EC30 CNP | Atrial natriuretic peptide receptor 2 (Homo sapiens), P20594 | 0% at EC30 CNP, 100% saturating CNP | activation, % at 10 µM | 370,000 compounds, 0.11% hits | AID 1920062, 2024;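 active means activation at 10 µM reaching about 35% in either raw or pattern-adjusted values, limit read from the data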
HDAC3 inh = HDAC3 deacetylase inhibitors, primary screen, biochemical, fluorescence, cell-free homogeneous. Histone deacetylase 3 (Homo sapiens), O15379. recombinant HDAC3, fluorogenic peptide/trypsin coupled. 320,000 compounds, 0.15% hits. inhibition, % at 8.3 µM; in the data active means inhibition above about 26%, passing the limit was not always enough; inconclusive means no clear call, values can overlap the other calls
Target sequence (O15379 whole entry, looked up): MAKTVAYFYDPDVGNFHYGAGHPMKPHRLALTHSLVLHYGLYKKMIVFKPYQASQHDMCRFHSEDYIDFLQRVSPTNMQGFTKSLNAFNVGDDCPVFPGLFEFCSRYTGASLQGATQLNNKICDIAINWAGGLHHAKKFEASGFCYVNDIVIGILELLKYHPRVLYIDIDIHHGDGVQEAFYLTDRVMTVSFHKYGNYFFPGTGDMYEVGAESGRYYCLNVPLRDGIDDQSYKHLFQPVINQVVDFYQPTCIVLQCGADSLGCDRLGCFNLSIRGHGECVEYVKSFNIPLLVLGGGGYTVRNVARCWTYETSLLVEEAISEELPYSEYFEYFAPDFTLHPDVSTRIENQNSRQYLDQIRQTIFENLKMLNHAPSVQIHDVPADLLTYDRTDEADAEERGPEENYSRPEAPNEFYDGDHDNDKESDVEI
ALR inh = inhibitors of human ALR sulfhydryl oxidase, primary screen, biochemical, H2O2 detection, HRP-luminol luminescence, single point | FAD-linked sulfhydryl oxidase ALR (Homo sapiens), P55789 | purified ALR, DTT oxidation | inhibition, % (concentration not given with the values) | 290,000 compounds, 3.8% hits | AID 485317, 2010;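 active means mean replicate inhibition above about 79%, with every replicate also reaching it, limit read from the data; inconclusive means only one of the two criteria met; inactive means mean below limit and not every replicate reaching it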
NPR1 activator = GC-A stimulated cGMP production enhancers – HEK293 GC-A cells, cGMP TR-FRET, EC30 ANP, primary screen; Atrial natriuretic peptide receptor 1 (Homo sapiens), P16066; 0% at EC30 ANP, 100% saturating ANP; activation, % at 10 µM; 370,000 compounds, 0.14% hits; in the data active means activation above about 40%
* hit, by the source's call. Only a selection was taken, and hits are over-represented in it overall.

For Nc1nc2c(nc(N3CCCCC3)n2[C@@H]2O[C@H](CO)[C@@H](O)[C@H]2O)c(=O)[nH]1 the results were GC-B act -3, HDAC3 inh 1, ALR inh 11 and NPR1 activator 0.
C/C(=N/OC(=O)c1ccc(C(F)(F)F)cc1)c1oc(C)nc1C was read as GC-B act -3, HDAC3 inh -1, ALR inh -8 and NPR1 activator 3.
`COC(=O)C[C@H]1CC[C@H]2[C@H](COc3ccc(NC(=O)c4ccccc4F)cc3C(=O)N2C)O1` gave GC-B act 9 and NPR1 activator 0.
For Cc1ccc(N2CC(O)Cn3c2nc2c3c(=O)n(C)c(=O)n2C)cc1 (stereo not given) the results were GC-B act -2, HDAC3 inh 1, ALR inh -1 and NPR1 activator 0.
For CCCC[C@@H]1C(=O)N2N=C(c3ccccc3)c3ccccc3[C@H]2N2N=C(c3ccccc3)c3ccccc3[C@@H]12 the results were GC-B act -3 and NPR1 activator -5.
For Fc1ccc(/C=N/n2cnn(Cc3ccccc3Cl)c2=S)cc1 the results were GC-B act -2, HDAC3 inh 3, ALR inh -9 and NPR1 activator 17.
For COC(=O)c1cc(NC(=O)CSc2nc(C)cc(=O)[nH]2)cc(C(=O)OC)c1 the results were GC-B act 1, HDAC3 inh -8, ALR inh 60 and NPR1 activator 2.
For Nc1ncc(Br)cc1S(=O)(=O)NCCC(=O)N1CCN(c2ccccc2)CC1 the results were GC-B act -3, HDAC3 inh 2, ALR inh 96* and NPR1 activator -2.
Screening O=C(NCCc1ccc(Cl)cc1)c1cccc(NC2=NC3CS(=O)(=O)CC3S2)c1 (stereo not given) returned GC-B act 0, HDAC3 inh 0, ALR inh -1 and NPR1 activator -4.
For O=C1CSC(c2cccnc2)N1c1cccc(Cl)c1 (stereo not given) the results were GC-B act -9, HDAC3 inh 9, ALR inh 99* and NPR1 activator -7.
For CC(=O)c1ccc(NC(=O)c2cnsn2)cc1 the results were GC-B act -3, HDAC3 inh 0, ALR inh 11 and NPR1 activator -3.
Screening O=C(CSc1nc2nccnc2c(=O)n1Cc1cccs1)Nc1ccccc1 returned GC-B act 4, HDAC3 inh 4, ALR inh 98* and NPR1 activator 3.
`COc1ccc(CNC(=O)CSc2nn3c(=O)c(C(C)(C)C)nnc3s2)cc1OC` gave GC-B act 0, HDAC3 inh -1, ALR inh 11 and NPR1 activator -7.
`CCOC(=O)c1c(NC(=O)C2CC2)sc2c1CC(C)(C)OC2` gave GC-B act -3, HDAC3 inh -9, ALR inh -2 and NPR1 activator 1.
For Cc1cccc(NC(=O)CSCc2nc3c(nnn3Cc3ccc(F)cc3)c(=O)[nH]2)c1C the results were GC-B act 6, HDAC3 inh 5, ALR inh -1 and NPR1 activator 4.
Nc1nc2ccc(N3CCOCC3)cc2s1 was read as GC-B act -12, HDAC3 inh 2, ALR inh 98* and NPR1 activator -6.
For Nc1o[nH]c(=O)c1C1CCCCC1 the results were GC-B act 1 and NPR1 activator 4.
For COc1cc(NS(=O)(=O)c2ccc(NC(=O)COc3cccc(C)c3)cc2)nc(OC)n1 the results were GC-B act 8, HDAC3 inh 4, ALR inh 98* and NPR1 activator -4.
COc1ccc(C)cc1NC(=O)c1cc(S(=O)(=O)N2CCCCC2)ccc1N1CCOCC1 was read as GC-B act 4, HDAC3 inh 4, ALR inh -4 and NPR1 activator -4.
COc1ccc(-c2c(C)nn(Cc3ccccc3)c2N)cc1 was read as GC-B act 7, HDAC3 inh -6, ALR inh 97* and NPR1 activator -9.
`O=[N+]([O-])c1ccc(-c2c[nH]c(=S)[nH]2)cc1` gave GC-B act -1, HDAC3 inh 6, ALR inh 98* and NPR1 activator -8.
For O=C(c1cc(C2CC2)on1)N1CCN(c2ccccc2)CC1 the results were GC-B act 0, HDAC3 inh 2, ALR inh 86* and NPR1 activator 1.
`CC(C)(C)C1N=C(c2ccc3ccccc3c2)OC1=O` (stereo not given) gave GC-B act 2, HDAC3 inh 1, ALR inh -2 and NPR1 activator 4.
Screening CCN(CC)C(=O)Cn1c2ccccc2c2nc3n(c(=O)c21)CCS3 returned GC-B act 4 and NPR1 activator 2.
Screening Nc1nc(SCC(=O)OCc2ccccc2)[nH]c(=O)c1NC(=O)c1ccco1 returned GC-B act 0, ALR inh 100* and NPR1 activator -1.
Screening Cc1nc(N)nc(N/N=C/c2c(F)cccc2Cl)n1 returned GC-B act -1, HDAC3 inh 5 and NPR1 activator -1.
Cc1ccc(NC(=O)Cc2nnc(SCC(=O)NC3CCCC3)n2C)cc1C was read as GC-B act -2, HDAC3 inh 4 and NPR1 activator 0.
Cc1ccc2nc(-c3cccc(Br)c3)c(Cc3ccccc3C(F)(F)F)n2c1 was read as GC-B act -3 and NPR1 activator -3.
For S=c1[nH]c2ccccc2n2c(=S)[nH]nc12 the results were GC-B act -116, HDAC3 inh 7, ALR inh 99* and NPR1 activator -77.
CC(=O)/C=C1\OCc2cc(OCc3ccccc3)ccc21 was read as GC-B act -2 and NPR1 activator 1.
Screening O=C(CN1CCOc2ccccc21)NCc1cccs1 returned GC-B act 6, HDAC3 inh -7, ALR inh 99* and NPR1 activator 3.
For Cc1cc(C(=O)CSc2nnnn2-c2ccc(O)cc2)c(C)n1C the results were GC-B act -1, HDAC3 inh -2, ALR inh 89* and NPR1 activator -2.
Screening CCN(CCCNC(=O)CCNC(=O)Cn1cnc2ccccc2c1=O)c1cccc(C)c1 returned GC-B act 3, HDAC3 inh 1, ALR inh 99* and NPR1 activator -8.
`CCOC(=O)CSc1n[nH]c(NC(=O)c2ccc(F)cc2)n1` gave HDAC3 inh 50* and ALR inh 2.
CC(C)c1ccc(Nc2nnc(SC3CCOC3=O)s2)cc1 (stereo not given) was read as GC-B act 14, HDAC3 inh 3, ALR inh -3 and NPR1 activator 65*.
